Source: PubChem (several laboratories)
An excerpt weighted towards active compounds, which were near 2% of everything screened.
NOD2-RIPK2 inh = NOD2-RIPK2 protein interaction inhibition | O43353 | CHO BLA complementation NOD2-RIPK2, CCF4 ratio | inhibition, % at 4.98 µM | 360,000 tested, 0.38% active; in the data active = inhibition above about 21%;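 also: 0% = vehicle only and 100% = reference blocker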
TLR9-MyD88 block = inhibitors of human TLR9-MyD88 binding | AID 504734 | inhibition, % at 4.98 µM | Q9NR96+Q99836 | CHO BLA complementation TLR9-MyD88, CCF4 FRET ratio | 340,000 tested, 0.21% active;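 active = inhibition above the mean over all tested compounds plus 3 SD, cut at about 21% in these data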;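 also: 0% = DMSO only wells and 100% = clavulanate BLA inhibitor control wells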
Beta2AR agonist = human beta-2 adrenergic receptor agonism by FAP; P07550; Am2.2-beta2AR cells, FAP receptor internalization, flow cytometry; response, % (test concentration not listed); 340,000 tested, 0.43% active;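 active = response above a set limit, near 3 SD of response in nonfluorescent compounds, cut at about 42% in these data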
ABHD5-PLIN5 inh = inhibitors of human ABHD5-perilipin-5 interaction; 360,000 tested, 0.78% active; inhibition, % at 4 µM; Split G. princeps luciferase complementation, luminescence, 4 h;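 active = inhibition above the mean inhibition across every tested compound plus 3 SD, cut at about 22% in these data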;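 also: 0% = DMSO only wells and the 100% control is not disclosed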
TLR4 MyD88 comp = inhibitors of human TLR4-MyD88 binding. O00206+Q99836. HeLa CL3-4 TLR4/MyD88 BLA complementation, FRET ratio. inhibition, % at 8.4 µM. 200,000 tested, 0.18% active; in the data active = inhibition above about 25%;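 also: 0% = vehicle and 100% = reference inhibitor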
Target sequence (O00206 whole entry, looked up): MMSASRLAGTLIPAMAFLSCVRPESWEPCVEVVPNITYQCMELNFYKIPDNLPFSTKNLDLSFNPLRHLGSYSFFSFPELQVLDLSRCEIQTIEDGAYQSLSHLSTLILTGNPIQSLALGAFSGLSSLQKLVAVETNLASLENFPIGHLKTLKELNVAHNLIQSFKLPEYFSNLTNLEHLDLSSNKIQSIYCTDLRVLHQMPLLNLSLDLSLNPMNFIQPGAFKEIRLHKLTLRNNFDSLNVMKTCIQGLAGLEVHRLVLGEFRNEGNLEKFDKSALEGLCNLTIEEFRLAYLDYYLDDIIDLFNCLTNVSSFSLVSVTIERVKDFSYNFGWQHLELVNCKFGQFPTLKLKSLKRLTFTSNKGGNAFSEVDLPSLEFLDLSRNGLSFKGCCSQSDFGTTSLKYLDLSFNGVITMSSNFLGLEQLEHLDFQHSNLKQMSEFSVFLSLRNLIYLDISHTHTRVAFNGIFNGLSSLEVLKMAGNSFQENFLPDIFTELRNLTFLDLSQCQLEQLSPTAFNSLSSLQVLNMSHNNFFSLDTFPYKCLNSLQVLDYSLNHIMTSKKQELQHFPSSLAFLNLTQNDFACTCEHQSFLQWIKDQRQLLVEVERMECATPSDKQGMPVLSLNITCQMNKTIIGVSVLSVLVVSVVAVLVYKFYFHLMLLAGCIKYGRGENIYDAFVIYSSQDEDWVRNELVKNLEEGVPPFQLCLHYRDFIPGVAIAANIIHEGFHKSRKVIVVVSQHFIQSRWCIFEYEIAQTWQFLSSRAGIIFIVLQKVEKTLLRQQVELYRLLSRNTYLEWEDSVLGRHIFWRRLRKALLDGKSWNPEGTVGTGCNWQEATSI
Target sequence (Q99836 whole entry, looked up): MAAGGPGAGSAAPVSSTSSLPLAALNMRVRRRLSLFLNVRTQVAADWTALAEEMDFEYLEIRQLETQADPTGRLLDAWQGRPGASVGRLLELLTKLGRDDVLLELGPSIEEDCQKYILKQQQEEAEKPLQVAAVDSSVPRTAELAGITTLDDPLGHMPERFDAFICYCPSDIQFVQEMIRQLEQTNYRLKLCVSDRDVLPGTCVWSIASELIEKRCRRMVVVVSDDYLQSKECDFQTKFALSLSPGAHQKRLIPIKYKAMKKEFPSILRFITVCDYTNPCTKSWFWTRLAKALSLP
Exocytosis inh = blocks lytic granule exocytosis | TALL-104 LAMP-1 surface exposure, flow cytometry; cells stimulated with thapsigargin and PMA | inhibition, % at 10 µM | 360,000 tested, 0.66% active;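 active = inhibition above about 55%, limit read from the data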
ABHD5-PLIN5 conf = ABHD5-PLIN5 interaction inhibition, confirmed; shares compounds with ABHD5-PLIN5 inh; biochemical ABHD5-PLIN5 interaction, luminescence; inhibition, % at 4 µM; 2,200 tested, 67% active; AID 651612; in the data active = inhibition above about 23%;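 also: 0% = DMSO vehicle wells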
HNF4 split-luc = HNF4 split-luciferase signal hit, counter-screen. shares compounds with ABHD5-PLIN5 inh. HNF4 dimerization, luminescence, biochemical. inhibition, % at 4 µM. 2,200 tested, 77% active. AID 651674;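 active = mean inhibition across replicate wells exceeding the computed hit threshold, cut at about 13% in these data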;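 also: light from luciferase halves that rejoin when HNF4 fusion proteins dimerize; 0% = DMSO only wells and the 100% control is not given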
NOD2-RIPK2 conf = NOD2-RIPK2 interaction inhibition confirmed. 1,200 tested, 70% active. inhibition, % at 4.98 µM. CHO cells, NOD2-RIPK2 BLA complementation, CCF4 FRET. shares compounds with NOD2-RIPK2 inh;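 active = mean inhibition across replicates above a set limit taken from the earlier primary screen, cut at about 21% in these data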;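 also: 0% = DMSO-only wells and the high end = clavulanate BLA-blocked wells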
BLA counter = counter-screen for NOD2-RIPK2 interaction inhibitors: BLA reporter; shares compounds with NOD2-RIPK2 inh; CHO BLA reporter, CCF4 FRET ratio, counterscreen; inhibition, % at 4.98 µM; 1,200 tested, 57% active;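 active = mean inhibition above the low-control mean inhibition plus three low-control SD, cut at about 11% in these data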;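 also: 0% = DMSO only wells and 100% = clavulanate high control wells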
The depositor's hits bear a star; · = no result given.

SMILES	NOD2-RIPK2 inh	TLR9-MyD88 block	Beta2AR agonist	ABHD5-PLIN5 inh	TLR4 MyD88 comp	Exocytosis inh	ABHD5-PLIN5 conf	HNF4 split-luc	NOD2-RIPK2 conf	BLA counter
CN(C(=O)c1ccc(NC(=O)Cc2cccc(NC(=O)C3CCCN(C(=O)C4CC4)C3)c2)cc1)C1CC1 (configuration not stated)	6.5	-0.6	-0.1	-1.2	·	6.0	·	·	·	·
O=C(NCc1ccc2c(c1)OCO2)c1nc(S(=O)(=O)Cc2ccccc2)ncc1Cl	35.9*	-0.2	9.5	53.8*	·	35.0	87.5*	106.4*	29.4*	6.2
CCc1nnc(NC(=O)c2nc(S(=O)(=O)Cc3ccc(C)cc3)ncc2Cl)s1	26.4*	7.8	28.6	24.8*	·	11.3	68.3*	43.3*	34.5*	22.5*
CCOC(=O)c1c(SCCN2CCCC2)n(-c2ccccc2)c(=S)n(-c2ccccc2)c1=O	88.7*	8.1	53.3*	22.2*	·	73.0*	·	·	86.3*	4.8
CC1=C(C(=O)N2CCCCCC2)CC(CC(=O)NCc2cccs2)C(=O)N1Cc1ccccc1 (configuration not stated)	-6.5	·	·	-1.0	·	-3.0	·	·	·	·
O=S(=O)(c1ccccc1F)N1CCN(Cc2cc3c(cc2O)OCO3)CC1	-14.0	0.4	-9.3	16.4	·	3.6	·	·	·	·
O=C(OCC(=O)N1CCN(c2ccccc2)CC1)c1cc(F)c(F)cc1Cl	21.2*	-6.9	·	-10.3	·	-1.1	·	·	-13.5	-4.0
CC1(C(=O)O)CCCN1C(=O)c1cccc2ccccc12 (configuration not stated)	10.3	·	·	-3.8	·	-0.5	·	·	·	·
COc1cc(-c2nc3ccccn3c2NCC2CCCO2)ccc1O (configuration not stated)	-4.2	8.0	-16.4	4.1	-4.3	-1.8	·	·	·	·
Cc1cc(/C=C2\NC(=O)NC2=O)c(C)n1-c1ccc(N2CCOCC2)cc1	-0.7	-12.0	1.8	9.0	·	-1.9	·	·	·	·
CC(C)C[C@H]1CN(CCCC[C@@H]2CNC(=O)C(=O)N2CCc2ccccc2)C(=O)C(=O)N1CCc1ccccc1	-2.9	·	·	0.5	·	-7.4	·	·	·	·
O=S(=O)(/N=S1\CC=CCN1S(=O)(=O)c1ccccc1)c1ccccc1 (configuration not stated)	25.2*	10.8	-4.0	91.8*	·	1.4	16.6	85.1*	-10.4	-17.1
Nc1nc(SCc2cccnc2)c2ncn(C3OC(CO)C(O)C3O)c2n1 (configuration not stated)	-1.5	-12.9	-11.1	7.2	·	0.5	·	·	·	·
C=CC(=O)N1C/C(=C/c2ccccc2)C(=O)/C(=C\c2ccccc2)C1	45.2*	-4.5	29.0	101.0*	·	70.7*	103.2*	107.3*	43.5*	5.7
COc1ccc2oc(=O)c(-c3nnc(NCc4ccco4)s3)cc2c1	21.2*	20.5	5.2	59.7*	11.5	-2.2	21.2	43.2*	49.0*	49.4*
Cc1cccc(CS(=O)(=O)c2ncc(Cl)c(C(=O)Nc3nnc(C(C)C)s3)n2)c1	41.1*	11.1	19.6	51.7*	·	21.2	90.3*	58.7*	35.3*	27.7*
O=C(NCc1ccc2c(c1)OCO2)c1nc(S(=O)(=O)Cc2ccccc2F)ncc1Cl	79.3*	14.2	15.8	76.3*	·	35.8	84.2*	106.0*	54.9*	14.3*
O=C(NCc1ccccn1)[C@@H]1CCCN1C(=O)[C@@H]1CCCN1C(=O)c1cccc2ccccc12	-13.1	·	·	-0.9	·	-9.0	·	·	·	·
N#CC(C#N)=C1C=CC=CN1/C(=C\c1ccco1)C(=O)c1ccc(-c2ccccc2)cc1	21.7*	14.6	18.4	66.3*	9.3	28.4	103.5*	111.0*	78.3*	15.8*
CC1=C(C)/C(=N\OS(=O)(=O)c2ccc(C)cc2)C=CC1=O	57.6*	2.8	31.6	60.7*	-4.2	45.6	66.7*	96.4*	54.4*	3.5
COc1ccccc1CCn1cnc(Cc2ccccc2)c1C(C)C	-14.8	·	·	-0.8	·	1.5	·	·	·	·
CSc1ccc(OC2(C)CCN(Cc3ccc(C(C)C)cc3)C2)cc1 (configuration not stated)	1.9	·	·	-12.2	·	-7.8	·	·	·	·
O=C(O)c1cccc(N2C(=O)CSC2c2ccccc2)c1 (configuration not stated)	5.6	-1.7	-2.0	-5.0	·	5.2	·	·	·	·
CC1=NNC(=O)/C1=C\c1cn(-c2ccccc2)nc1-c1cccs1	59.9*	6.9	105.7*	36.9*	0.8	47.0	100.2*	101.8*	66.3*	-1.1
Cc1ccc(/C(C#N)=C\c2ccc(N3CCOCC3)o2)cc1	41.8*	14.8	-37.7	87.9*	12.3	77.8*	62.2*	105.5*	31.9*	26.9*
SMILES	NOD2-RIPK2 inh	TLR9-MyD88 block	Beta2AR agonist	ABHD5-PLIN5 inh	TLR4 MyD88 comp	Exocytosis inh	ABHD5-PLIN5 conf	HNF4 split-luc	NOD2-RIPK2 conf	BLA counter
Clc1nssc1=Nc1nncs1	26.8*	7.7	1.4	72.5*	·	-4.1	64.4*	100.8*	28.9*	2.9
Cc1cccnc1C(NC(=O)C1CCN(CCCOc2ccccc2)CC1)c1ccc(F)cc1 (configuration not stated)	0.6	·	·	0.0	·	0.1	·	·	·	·
CC(C)c1nnc(NC(=O)c2nc(S(=O)(=O)Cc3ccc(F)cc3)ncc2Cl)s1	25.4*	2.1	10.3	44.4*	·	9.4	91.6*	56.7*	25.0*	18.3*
CC(C)C(c1nnnn1Cc1ccccc1)N(Cc1ccco1)Cc1cccs1 (configuration not stated)	-3.7	2.2	1.7	-1.2	7.4	11.3	·	·	·	·
O=C1C(Cl)=C(NC(=O)c2ccccc2)C(=O)C(Cl)=C1NC(=O)c1ccccc1	53.8*	7.2	56.3*	71.3*	·	41.7	103.5*	110.2*	67.8*	36.6*
CN=C1N(C)C[C@@H]2[C@@H]3C(=O)N(C)C(=O)[C@@H]3[C@](Cc3ccccc3)(C(=O)OC)N12	-1.4	-1.2	-3.0	2.6	·	-3.0	·	·	·	·
COc1ccc(C(=O)/C=C2/C(=O)Nc3ccccc32)cc1	33.3*	-1.4	45.3*	35.8*	·	17.1	72.4*	84.6*	10.2	-2.5
O=C(Nc1ccc2nc(-c3ccco3)c(-c3ccco3)nc2c1)N1CCCCCC1	·	·	·	·	13.0	·	·	·	·	·
COc1ccccc1C(=O)Nc1ccc(C)cc1C(=O)c1ccccc1	22.4*	-3.4	26.3	-5.5	-1.5	-2.5	·	·	-10.1	-4.5
CCOC(=O)C1=C(C)N(C)C(C)=C(C(=O)OCC)C1c1ccccc1	53.0*	-25.4	5.8	-0.4	0.0	2.4	·	·	-8.0	-2.4
C[C@H](O)[C@@H]1CN2CCc3c([nH]c4ccccc34)[C@@H]2C[C@@H]1N(C)C(=O)OCc1ccccc1	1.6	·	·	-6.9	·	-0.5	·	·	·	·
